Several values for one entry are separate records, joined by “and”; a condition that tells them apart may be missing. Equal entries are not always repeated. Results with a measured potency or affinity are listed apart.
System: Escherichia coli
Conditions: Concentration 32 ug.mL-1; ASSAY_TEST Inhibition of Bacterial Growth; detection method Absorption (OD600); MEDIA CAMHB; plate type 384well; NBS; CORNING #3640; time 18 hr, 32 ug/mL

## C#CCN1CCc2nc(N)c(C#N)c(-c3ccccc3)c2C1
  Inhibition: -14.9% and -16.29%

Source: ChEMBL document CHEMBL4513135, “CO-ADD screening of IQOG CSIS (Spain) compounds”
